Assay [1] has as its target T1, SALL4 ZFC4 R900W (HT-SELEX) (Mus musculus, UniProt Q8BX22 870-940, R900W).
T1 sequence: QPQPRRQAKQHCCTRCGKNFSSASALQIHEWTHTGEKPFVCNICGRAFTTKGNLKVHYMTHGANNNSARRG
As to the kind of experiment: HT-SELEX; high values mean tight binding. The following applies: protein: recombinant; vector His6-GST; dsDNA, one strand shown. In a few lines:
(§1)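 Binding signal is defined as the fold change of each canonical k-mer's read fraction versus the initial random library. Selections used 1 µg of purified recombinant mouse SALL4 zinc finger cluster 4 (residues 870–940) with library DNA (1.5 µg first cycle, 200 ng later) in 100 µl of 10 mM Tris–HCl pH 7.5, 50 mM NaCl, poly(dI-dC) and DTT, for 10 min at room temperature, followed by Ni2+ bead capture, washing and PCR. Up to 6 such cycles were run in triplicate before MiSeq sequencing and 6-mer scanning.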

In assay [2] the target is T2, SALL4 ZFC4 G921D (HT-SELEX) (Mus musculus, UniProt Q8BX22 870-940, G921D).
T2 sequence: T1 sequence with W31R, G52D
As to the kind of experiment: HT-SELEX; high values mean tight binding. The following applies: protein: recombinant; vector His6-GST; dsDNA, one strand shown. In a few lines:
as §1

Positions count from the first letter of the chain named.

For CTCTTA, the binding signal in assay [1] was determined as 1.6 ± 0.108 fold-change vs cycle 0; in assay [2], 1.46 ± 0.111 fold-change vs cycle 0.
In the same order, the values of GGCGTA are 0.242 ± 0.0221 fold-change vs cycle 0 and 0.377 ± 0.0541 fold-change vs cycle 0.
In the same order, the values of CCCGGC are 0.0588 ± 0.00399 fold-change vs cycle 0 and 0.151 ± 0.0654 fold-change vs cycle 0.
Consider CTGCCC, for which the binding signal in assay [1] was 0.166 ± 0.00951 fold-change vs cycle 0; in assay [2] it was 0.291 ± 0.0763 fold-change vs cycle 0.
In the same order, the values of CATCGC are 0.317 ± 0.0166 fold-change vs cycle 0 and 0.45 ± 0.0668 fold-change vs cycle 0.
For GCGTCA the same measures were 0.266 ± 0.00412 fold-change vs cycle 0 and 0.39 ± 0.0541 fold-change vs cycle 0.
For CAGGCA the same measures were 0.348 ± 0.0149 fold-change vs cycle 0 and 0.477 ± 0.0613 fold-change vs cycle 0.
For the sequence AGGCGA, the binding signal is 0.276 ± 0.00793 fold-change vs cycle 0 in assay [1] and 0.438 ± 0.0693 fold-change vs cycle 0 in assay [2].
For CGGCGA the same measures were 0.077 ± 0.0153 fold-change vs cycle 0 and 0.177 ± 0.0705 fold-change vs cycle 0.
For GCCGAC the same measures were 0.0865 ± 0.0114 fold-change vs cycle 0 and 0.204 ± 0.0612 fold-change vs cycle 0.
As to GAGCCA, the binding signal stood at 0.301 ± 0.00918 fold-change vs cycle 0 in assay [1] and 0.466 ± 0.0659 fold-change vs cycle 0 in assay [2].
For ATGATG the same measures were 1.51 ± 0.0621 fold-change vs cycle 0 and 1.43 ± 0.0931 fold-change vs cycle 0.
For CCGTGC the same measures were 0.143 ± 0.00796 fold-change vs cycle 0 and 0.251 ± 0.0641 fold-change vs cycle 0.
As to CGGGGA, the values for the binding signal in assay [1] and in assay [2] were 0.231 ± 0.0209 fold-change vs cycle 0 and 0.347 ± 0.093 fold-change vs cycle 0, respectively.
In the same order, the values of CGCGCG are 0.0217 ± 0.00502 fold-change vs cycle 0 and 0.0939 ± 0.0507 fold-change vs cycle 0.
In the case of GCGTAC, the binding signal came to 0.308 ± 0.00417 fold-change vs cycle 0 in assay [1] and 0.455 ± 0.0643 fold-change vs cycle 0 in assay [2].
Take CCGGCA: the binding signal was determined as 0.108 ± 0.00217 fold-change vs cycle 0 in assay [1] and 0.221 ± 0.0662 fold-change vs cycle 0 in assay [2].
In the same order, the values of AGAGCC are 0.335 ± 0.0199 fold-change vs cycle 0 and 0.505 ± 0.0782 fold-change vs cycle 0.
Regarding CCAGCG, the results for the binding signal in assay [1] and in assay [2] were 0.131 ± 0.0133 fold-change vs cycle 0 and 0.245 ± 0.0689 fold-change vs cycle 0, respectively.
For GTCGAC the same measures were 0.301 ± 0.0134 fold-change vs cycle 0 and 0.452 ± 0.0612 fold-change vs cycle 0.
In the case of CACCGC, the results for the binding signal in assay [1] and in assay [2] were 0.132 ± 0.00669 fold-change vs cycle 0 and 0.239 ± 0.0797 fold-change vs cycle 0, respectively.
In the same order, the values of CGCCCA are 0.107 ± 0.00392 fold-change vs cycle 0 and 0.227 ± 0.0707 fold-change vs cycle 0.
CGCAGC: the binding signal was 0.0883 ± 0.014 fold-change vs cycle 0 in assay [1] and 0.191 ± 0.0678 fold-change vs cycle 0 in assay [2].
Take GCTCGA: the binding signal in assay [1] was found to be 0.308 ± 0.00752 fold-change vs cycle 0; in assay [2], 0.475 ± 0.0642 fold-change vs cycle 0.
In the same order, the values of ATCCGC are 0.279 ± 0.016 fold-change vs cycle 0 and 0.426 ± 0.0842 fold-change vs cycle 0.
Turning to GCCTCC, the figures for the binding signal in assay [1] and in assay [2] were 0.209 ± 0.0253 fold-change vs cycle 0 and 0.334 ± 0.0802 fold-change vs cycle 0, respectively.
As to ACGAGC, the binding signal was determined as 0.322 ± 0.019 fold-change vs cycle 0 in assay [1] and 0.459 ± 0.061 fold-change vs cycle 0 in assay [2].
In the same order, the values of AGTGCG are 0.276 ± 0.0168 fold-change vs cycle 0 and 0.407 ± 0.068 fold-change vs cycle 0.
For CTACGC the same measures were 0.278 ± 0.0143 fold-change vs cycle 0 and 0.414 ± 0.0855 fold-change vs cycle 0.
Take CGACCG: the binding signal came to 0.146 ± 0.0139 fold-change vs cycle 0 in assay [1] and 0.263 ± 0.0799 fold-change vs cycle 0 in assay [2].
As to CGTGCA, the binding signal in assay [1] came to 0.286 ± 0.00377 fold-change vs cycle 0; in assay [2], 0.417 ± 0.0517 fold-change vs cycle 0.
For ATGCCC, the values for the binding signal in assay [1] and in assay [2] were 0.331 ± 0.00967 fold-change vs cycle 0 and 0.475 ± 0.0568 fold-change vs cycle 0, respectively.
GACAGC: the results for the binding signal in assay [1] and in assay [2] were 0.361 ± 0.0178 fold-change vs cycle 0 and 0.491 ± 0.0963 fold-change vs cycle 0, respectively.
For GGCCAC the same measures were 0.126 ± 0.019 fold-change vs cycle 0 and 0.253 ± 0.0792 fold-change vs cycle 0.
For AGCTGC the same measures were 0.284 ± 0.0104 fold-change vs cycle 0 and 0.414 ± 0.0709 fold-change vs cycle 0.
On to GGAGCC, for which the binding signal in assay [1] worked out at 0.187 ± 0.00654 fold-change vs cycle 0; in assay [2] it was 0.319 ± 0.0566 fold-change vs cycle 0.
In the same order, the values of GGGCAC are 0.144 ± 0.00697 fold-change vs cycle 0 and 0.281 ± 0.0804 fold-change vs cycle 0.
In the case of CCCTGC, the binding signal was found to be 0.219 ± 0.0265 fold-change vs cycle 0 in assay [1] and 0.323 ± 0.0875 fold-change vs cycle 0 in assay [2].
In the same order, the values of GCTCCC are 0.239 ± 0.0043 fold-change vs cycle 0 and 0.357 ± 0.0785 fold-change vs cycle 0.
As to ACCCGC, the results for the binding signal in assay [1] and in assay [2] were 0.145 ± 0.00827 fold-change vs cycle 0 and 0.259 ± 0.0632 fold-change vs cycle 0, respectively.

The record behind these values is publication PMC9838217, “Structure of SALL4 zinc finger domain reveals link between AT-rich DNA binding and Okihiro syndrome”.
